Bioassay records: PubChem, National Center for Advancing Translational Sciences (NCATS)
Six1-Eya2 blk: inhibitors of human Six1/Eya2 interaction. AID 651725. 0.56% of 360,000 active. activity change, % (concentration not given with the values). Q15475+O00167. AlphaScreen GST-Six1/His-Eya2 binding, biochemical; stronger effect = lower value; in the data active means activity change below about -65%; inconclusive means mostly about -30% to -63%
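Homogeneous AlphaScreen proximity assay pairing GST-Six1 with His-tagged Eya2 (added as 5X mix: 250 nM and 500 nM) in 50 mM Tris pH 8.0, 300 mM NaCl, 1 mM TCEP. Glutathione donor and nickel acceptor beads; 1 h, 37 °C, dark.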
BAZ2B inh: inhibitors of human BAZ2B bromodomain. AID 504333. 4.4% of 360,000 active. AlphaScreen BAZ2B-H3K14Ac peptide displacement. Potency, µM (titrated, usually from 114 µM), hits mostly inhibitors; further: nearly all actives have a fitted effect of over 60% in size
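BAZ2B 50 nM plus b-H3(5-23)K14Ac 50 nM, PBS pH 7.4/0.01% Tween-20, 30 min RT; compound added (max 110 uM), 30 min RT; streptavidin donor/Ni-chelate acceptor beads 10 ug/mL final, 20 min dark; AlphaScreen read.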
JMJD2A Tudor inh: inhibitors of human JMJD2A Tudor domain; 4.4% of 390,000 active; Potency, µM (top dose mostly 114 µM), usual class: inhibitors; AID 504339; O75164; AlphaScreen JMJD2A-Tudor / H3K4me3 peptide binding; further: nearly all actives have a fitted effect of over 50% in size
CtBP-E1A blk: inhibitors of CtBP/E1A interaction; activity change, % (no concentration beside the values); AlphaScreen GST-E1A/His-CtBP binding, 1536-well; stronger effect = lower value; 0.49% of 340,000 active; in the data active means activity change below about -65%; inconclusive means mostly about -30% to -63%
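Protein mix (5X: 125 nM each GST-E1A, His-CtBP) was incubated with pinned compound 2 h at 37 deg C in dark, in 50 mM Tris pH 8.0 buffer with 300 mM NaCl. Glutathione donor and nickel acceptor beads followed; AlphaScreen signal read after 1 h.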
HP1b chromo inh: blocks HP1-beta chromodomain binding to methylated histone tails; AlphaScreen HP1-beta / biotin-H3K9me3 peptide binding; Potency, µM (doses to about 114 µM), usual class: inhibitors; 0.56% of 390,000 active; AID 540317; further: nearly all actives have a fitted effect of over 70% in size
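Compound inhibition of the preformed complex between 50 nM HP1-beta and 50 nM biotinylated H3K9me3 peptide was read by AlphaScreen. Buffer was PBS pH 7.4 with 0.01% Tween-20. Incubations ran 30 min at room temperature, with 10 ug/mL donor/acceptor beads.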
G9a inh: inhibitors of human histone lysine methyltransferase G9a. Q96KQ7. G9a H3K9 monomethylation, AlphaScreen, 2 h. AID 504332. 8.8% of 350,000 active. Potency, µM (highest dose often 102 µM), most hits filed as inhibitors; further: nearly all actives have a fitted effect of over 75% in size
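Compounds were preincubated with 20 nM G9a for 15 min, after which biotinylated H3K9 peptide (500 nM) and SAM (20 uM) started a 2 h room-temperature reaction. Monomethylated product was quantified by antibody-based AlphaScreen chemiluminescence.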
Numbers stand for hits; . = inactive; ? = inconclusive; / = no result given; ! = a repeat was not active; [ ] = remark or other dose. An excerpt weighted towards active compounds, which were near 10% of everything screened. Unless noted, the call rests on the fitted dose curve; in most records, active means well fitted inhibition curve with a large enough effect; inconclusive means small, poorly fitted or top-dose-only effect; inactive means no such curve, though single readings can be large or run the other way.

SMILES | Six1-Eya2 blk | BAZ2B inh | JMJD2A Tudor inh | CtBP-E1A blk | HP1b chromo inh | G9a inh
CN(C(=O)CCc1ccccc1F)C1CCCN(Cc2ccccc2F)C1 (stereo not drawn) | . | . | 10µM | . | . | .[0.501 µM]
O=C(NN=Cc1cccc(O)c1O)c1ccccc1 | -90 | / | / | -91 | / | /
COc1ccc(CCNC(=O)c2ccc(Cn3c(=O)c4ccccc4n(Cc4cccc(Cl)c4)c3=O)cc2)cc1OC | / | . | . | / | . | .
COc1ccc(C)cc1NC(=O)CSc1nc(=O)n(Cc2ccncc2)c2c1CCC2 | / | . | . | / | . | .
O=C(N/N=C/c1ccc(O)c2ncccc12)c1cccc(Br)c1 | -82 | 8.9µM | 22µM | -92 | . | .
S=c1[nH]nc(-c2cc(-c3ccccc3)n[nH]2)n1/N=C/c1ccc(Cl)cc1 | . | . | . | . | . | ?
CCN(CC)C(=O)Cn1cnc2c1c(=O)n(C)c(=O)n2C | . | . | . | . | . | 56.2µM
Cn1cncc1C#Cc1ccc2cc(CCCO)oc(=O)c2c1 | . | . | . | . | . | .[0.501 µM]
O=C(CN1C(=O)c2cccnc2Oc2ccc(Cl)cc21)NCCCN1CCCCC1 | / | . | . | / | . | .
Cc1ccc2ccc(C)[n+](CCCS(=O)(=O)[O-])c2c1 | . | . | .[11.4 µM] | / | ? | .
CCCS(=O)(=O)N1CCN(Cc2ccncc2)CC1 | . | 35.5µM | 20µM | . | ? | ?
O=C(COC(=O)c1ccc(Cl)nc1)Nc1nnc(-c2ccccc2)o1 | . | 50.1µM | 79.4µM | ? | . | .
O=C(Nc1ccc(Cl)c(Cl)c1)C1C2C=CC3(O2)C1C(=O)N(CCN1CCCCC1)C3C(=O)NC1CCCCC1 (stereo not drawn) | . | . | . | . | . | 45µM
COc1ccc(N/N=C(\C#N)C(=N)SCc2ccccc2)cc1 | . | ? | . | / | . | 28µM
O=C1CCc2cc(S(=O)(=O)Nc3ccc4c(c3)CCC4)ccc2N1 | / | / | . | / | / | /
Cc1onc(-c2ccccc2)c1C(=O)NC(=S)NNC(=O)c1cccnc1 | . | . | . | . | . | ?
CCOC(=O)c1cc2c(=O)n3ccccc3nc2n(CCCOC)c1=NC(=O)c1cccnc1 | / | . | / | / | / | 10µM
Cc1ccc2cc(C3CC(c4ccco4)=NN3C(=O)CCC(=O)O)c(Cl)nc2c1 (stereo not drawn) | . | . | 22µM | . | ? | ?
NNc1nncc2ccccc12 | / | / | / | / | / | 7.94µM!
Cc1ccc(NC(=O)N2CCCC2C(=O)Nc2ccc3c(c2)OCO3)cc1 (stereo not drawn) | . | . | . | . | . | .
COc1ccccc1/C=C/C(=O)NNC(=O)c1cc(C)oc1C | . | . | . | . | . | .
O=C(CSc1nc2ccccc2s1)N/N=C/c1cc([N+](=O)[O-])ccc1O | ? | . | ? | -68.3 | . | .
CCOc1cc(N2CCOCC2)c(OCC)cc1NC(=O)C1CC(=O)N(c2ccc(C)cc2)C1 (stereo not drawn) | . | . | . | . | . | .[12.7 µM]
C/C(CC(=O)NCc1ccccc1)=N\NC(N)=S | . | . | ? | . | . | 3.2µM
COc1ccccc1CNC(=O)c1cccn1-c1nnc(N2CCCCC2)s1 | / | ? | . | / | . | .
SMILES | Six1-Eya2 blk | BAZ2B inh | JMJD2A Tudor inh | CtBP-E1A blk | HP1b chromo inh | G9a inh
COc1ccc(N=C(C)C2=C(O)CSC2=O)cc1 | . | . | . | . | . | 39.8µM
COC(=O)c1c(NC(=O)CCCC(=O)O)sc(C)c1C | . | . | . | . | . | .
S=C(NCC1CCCO1)NC1CCCCC1 (stereo not drawn) | . | ? | . | . | . | 50µM
COC(=O)CSC1=C(C#N)C(c2ccccc2F)CC(=O)N1 (stereo not drawn) | . | . | . | . | . | ?
CCc1occc(=O)c1Oc1cc(NN2CCCCC2)c([N+](=O)[O-])cc1[N+](=O)[O-] | . | ? | . | . | . | ?
CC(=O)N1CCc2cc(S(=O)(=O)N3CCN(S(=O)(=O)c4c(F)cccc4F)CC3)ccc21 | / | / | . | / | / | /
CCc1ccc(NS(=O)(=O)c2ccc3[nH]cc(C(=O)N4CCc5ccccc54)c(=O)c3c2)cc1 | . | ? | ? | . | ? | 50.1µM
O=C(NC1CCCC1)C(c1ccncc1)N(Cc1ccccc1)C(=O)c1ccc(-c2ccccc2)[nH]1 (stereo not drawn) | . | 45µM | ? | . | . | .
CC(=O)Nc1cc2nc(C)n(Cc3ccccc3[N+](=O)[O-])c2nc1C | . | . | . | . | . | .
COC(=O)c1ccc(CCc2cc(O)c(Br)cc2O)cc1 | . | / | 2.82µM | . | ? | /
COCCN(C(=O)c1ccc(C)o1)c1c(N)n(CC(C)C)c(=O)[nH]c1=O | . | . | . | . | . | .[12.7 µM]
c1ccc2c(c1)NCCS2 | . | 50µM | 50µM | . | . | .[0.501 µM]
CCNC(=O)c1ccc2c(c1)sc1nc(-c3cccc(OC)c3)cn12 | / | . | . | / | . | .
COc1cc(C(=O)NCC(c2ccc(N(C)C)cc2)N2CCc3ccccc32)cc(OC)c1OC (stereo not drawn) | / | 13µM | 16µM | / | ? | 18µM
CC(=O)c1sc(C(=O)O)c(-c2ccco2)c1-c1ccco1 | . | . | . | / | . | /
CC(OC(=O)CNC(=O)c1sc2ccccc2c1Cl)C(=O)NC1(C#N)CCCCC1 (stereo not drawn) | . | . | . | . | . | .[12.7 µM]
CCOc1cc2[nH]c(=O)n(CCCC(=O)N3CCN(c4ccc(OC)cc4)CC3)c(=O)c2cc1OCC | / | . | . | / | . | .
CC(=O)c1ccc(-c2ccccc2[C@H]2[C@H]3C=CC[C@@H](C)[C@@H]3C(=O)N2Cc2ccccc2)cc1 | / | . | / | / | / | .
COc1ccc(-c2n(CC(=O)OC3CC(C)CCC3C(C)C)c3ccccc3[n+]2C)cc1 (stereo not drawn) | . | ? | . | . | . | 1.1µM
O=C(N/N=C/c1cc([N+](=O)[O-])ccc1O)c1ccncc1 | -90 | 10µM | 22µM | / | . | /
COc1cc(NS(=O)(=O)c2cc3[nH]c(=O)[nH]c3cc2C)cc(OC)c1OC | / | . | . | / | . | .
Cc1ccc(-c2nc(C(=O)N3CCN(c4ccccc4)CC3)c3n2CCCCC3)cc1 | / | . | . | / | . | .
CCN(Cc1ccccc1)C(=O)CCS(=O)(=O)c1cc2c(cc1Cl)NC(=O)CO2 | . | . | . | . | . | 50µM!
O=C1[C@@H]2[C@@H](CN3CN(c4ccccc4)N=C(c4ccccc4)[C@@]23c2ccccc2)C(=O)N1c1ccccc1 | . | / | 89µM | . | ? | /
Cc1ccc(C2=NN(C(=O)CSc3nnnn3C)C(c3ccco3)C2)cc1 (stereo not drawn) | . | . | . | . | . | 0.89µM
SMILES | Six1-Eya2 blk | BAZ2B inh | JMJD2A Tudor inh | CtBP-E1A blk | HP1b chromo inh | G9a inh
O=C(N/N=C/c1ccoc1)c1cc(O)cc(O)c1 | ? | 20µM | 25µM | . | 45µM | /
CCOC(=O)C1=C(Cc2ccc(C)cc2)C(=O)c2ccccc2C1=O | / | 22µM | / | / | / | 8.9µM
NC(=S)NNC(=O)c1cccc(Cl)c1 | . | . | . | . | . | 71µM
COC(=O)c1ccc(C2/C(=C(\O)c3ccc4c(c3)OCCO4)C(=O)C(=O)N2c2nnc(C)s2)cc1 (stereo not drawn) | . | . | . | . | . | 45µM
COc1ccc(-c2cc(C(F)(F)F)n3ncc(-c4ccccc4)c3n2)cc1 | / | ? | ? | / | . | ?
CCOC(=O)[C@]12CCCC=C1N(CCc1ccc(OC)c(OC)c1)C(=O)[C@H](CC(=O)NCCc1ccccc1OC)C2 | . | / | / | . | / | /
